Hit rate of the full screen: of about 310,000 compounds, about 14,000 (4.5%) showed an effect of 50% or more. The effect is printed as a negative number. Many of the other results were omitted from the sample, so strong results are more common in it than they were.
Molecular target: human ether-à-go-go-related gene (hERG) potassium channel (human, UniProt Q12809)
Assay: primary screen, population patch clamp on CHO cells stably expressing hERG; higher = less effect of the substance
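Further: peak tail current of the secondary pulse compared with the same well before compound.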

human ether-à-go-go-related gene (hERG) potassium channel, sequence (Q12809 whole entry, looked up): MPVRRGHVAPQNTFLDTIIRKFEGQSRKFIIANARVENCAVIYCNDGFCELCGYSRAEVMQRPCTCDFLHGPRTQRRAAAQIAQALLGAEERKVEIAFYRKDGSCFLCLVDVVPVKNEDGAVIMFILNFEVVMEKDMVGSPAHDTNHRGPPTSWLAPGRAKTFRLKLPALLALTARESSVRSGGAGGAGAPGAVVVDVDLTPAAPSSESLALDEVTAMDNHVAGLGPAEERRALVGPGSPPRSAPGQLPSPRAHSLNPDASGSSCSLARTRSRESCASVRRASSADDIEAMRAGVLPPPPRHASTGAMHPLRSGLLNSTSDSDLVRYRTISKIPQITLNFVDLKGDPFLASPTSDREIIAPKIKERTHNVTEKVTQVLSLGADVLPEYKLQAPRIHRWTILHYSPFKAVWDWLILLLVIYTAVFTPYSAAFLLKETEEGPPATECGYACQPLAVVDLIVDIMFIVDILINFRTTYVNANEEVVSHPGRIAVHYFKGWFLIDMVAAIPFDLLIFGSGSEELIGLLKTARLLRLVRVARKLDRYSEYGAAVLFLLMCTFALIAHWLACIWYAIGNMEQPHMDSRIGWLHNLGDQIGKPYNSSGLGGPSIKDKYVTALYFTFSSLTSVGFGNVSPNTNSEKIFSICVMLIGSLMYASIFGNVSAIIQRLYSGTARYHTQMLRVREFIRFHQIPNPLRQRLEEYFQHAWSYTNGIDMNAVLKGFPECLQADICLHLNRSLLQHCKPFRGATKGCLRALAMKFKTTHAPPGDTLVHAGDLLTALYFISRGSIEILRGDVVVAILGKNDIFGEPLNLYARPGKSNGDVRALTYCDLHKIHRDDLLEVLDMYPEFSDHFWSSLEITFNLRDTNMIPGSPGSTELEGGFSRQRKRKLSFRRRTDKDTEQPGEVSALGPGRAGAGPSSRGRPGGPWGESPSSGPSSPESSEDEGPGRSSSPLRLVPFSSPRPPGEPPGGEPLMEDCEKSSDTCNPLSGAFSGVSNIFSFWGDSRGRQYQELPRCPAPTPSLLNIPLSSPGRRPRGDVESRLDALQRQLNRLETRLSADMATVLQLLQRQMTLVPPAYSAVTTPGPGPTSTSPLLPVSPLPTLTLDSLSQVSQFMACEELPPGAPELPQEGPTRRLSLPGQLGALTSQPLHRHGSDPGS

| Structure (SMILES) | hERG current change (%, negative = inhibition) at 10uM [%] |
| --- | --- |
| CC(=O)c1ccc(OCCOc2ccc(C#N)cc2)cc1 | -49.4 |
| Cc1cc2nc(-c3ccc4c(c3)CCC4)ccn2n1 | -2.72 |
| COC(=O)CCC(=O)c1oc2ccc(OC)cc2c1N | 4.41 |
| Cc1nnc(SCc2cc(=O)[nH]c(/N=C(\N)Nc3ccccc3Sc3ccccc3)n2)s1 | -11.1 |
| O=C(c1ccc(CS(=O)Cc2ccc(Cl)cc2)o1)N1CCN(c2cccc(Cl)c2)CC1 (stereo not shown) | -52.7 |
| O=C(COC(=O)C1CC2C=CC1C2)Nc1cccc(S(=O)(=O)N2CCCCCC2)c1 (stereo not shown) | -23.2 |
| Cc1ccc(C(=O)N2CCN(c3ccc([N+](=O)[O-])cc3)CC2)o1 | -80.2 |
| Cc1ccc(C(=O)NCCSC2CCCCC2)cc1S(=O)(=O)Nc1ccccc1 | -2.9 |
| CCc1ccc(-n2cc(-c3ccc(F)cc3)[n+]3c2SCCC3)cc1.[Br-] | -71.7 |
| CC1(C(=O)Nc2nc3ccccc3s2)CC1(Br)Br (stereo not shown) | 13.5 |
| Cc1cccc(Nc2nc(-c3c(C)nc4ccccn34)cs2)c1 | 0.479 |
| Cc1cc(=O)oc(C)c1C(=O)NCCN(C)Cc1ccccc1 | 8.33 |
| CCOC(=O)c1ccc(NC(=O)N2CCN(Cc3ccccc3)CC2)cc1 | -11.1 |
| CCCn1c(C)cc(/C=C(\C#N)C(=O)O)c1C | 10.4 |
| Cc1ccc(S(=O)(=O)N(CC(=O)NN=C2CCN(C)CC2)c2ccc(C(C)C)cc2)cc1 | -21.3 |
| O=C(NCCCc1ccccc1)C1CCN(c2nnc(-n3cccc3)s2)CC1 | -27 |
| Cn1c(C(=O)N2CCN(C(=O)c3ccco3)CC2)cc2c(=O)n3ccccc3nc21 | -14.5 |
| CCN(CC)C(=O)N1CCN(C(=O)N2CCOCC2)CC1 | 29.8 |
| O=[N+]([O-])c1ccc(SCCc2ccccn2)cc1 | -44.3 |
| COc1ccc(OC)c(CCNC(=O)C(C)n2nc(C)c3c(C)n(-c4ccc(C)cc4)nc3c2=O)c1 (stereo not shown) | -53.2 |
| C=CCNc1oc(Cc2cccc3ccccc23)nc1C#N | -14.7 |
| CC12CCC(=O)N1C(C(=O)OCC(=O)Nc1cc(S(=O)(=O)N3CCCCC3)ccc1Cl)CS2 (stereo not shown) | -48.2 |
| Cc1ccc(OC(C)c2nnc(N)s2)cc1Cl (stereo not shown) | -2.12 |
| CCc1ccc(NC(=O)CSc2nc(=O)n(CCN(C)C)c3c2CCCC3)cc1 | -24.2 |
| Nc1c(C(=O)CSc2nc(-c3ccccc3)cs2)c(=O)[nH]c(=O)n1C1CC1 | -7.63 |
| NC(=O)C1CCN(Cc2nc(-c3ccccc3)no2)CC1 | -14.1 |
| CCc1ccc(S(=O)(=O)Nc2cc3c(cc2N2CCOCC2)n(C)c(=O)c(=O)n3C)cc1 | -32.1 |
| CC1CCCCN1CCCNC(=O)C1CCN(c2nnc(-n3cccc3)s2)CC1 (stereo not shown) | -27.1 |

| Structure (SMILES) | hERG current change (%, negative = inhibition) at 10uM [%] |
| --- | --- |
| COCCNC(=O)C1CC(c2cccc([N+](=O)[O-])c2)=NO1 (stereo not shown) | 15.8 |
| C=CCn1c(Cc2ccccc2)n[nH]c1=S | 11.7 |
| CN(c1ccccc1)S(=O)(=O)c1cccc(C(=O)NCc2ccccc2)c1 | -18.3 |
| CCOC(=O)C1=C(CN2CCN(C(=O)c3ccco3)CC2)NC(=O)NC1c1ccc(C)cc1 (stereo not shown) | -63.2 |
| CCc1ccc(O)c(CNCCNCc2cc(CC)ccc2O)c1 | -55.2 |
| O=C(CSc1nnnn1-c1cccc2ccccc12)Nc1ccc(N2CCOCC2)c(Cl)c1 | 2.68 |
| CCOC(=O)C1(Cc2cccc(OC)c2)CCN(Cc2cccnc2)CC1 | -16.4 |
| O=C(CCn1c(=O)c2ccccc2n(Cc2ccccc2)c1=O)NC1CCN(Cc2ccccc2)CC1 | -42.5 |
| Cc1cc(Nc2n[nH]c(N)c2C#N)ccc1F | -70.2 |
| O=C(c1ccc2ccccc2n1)N1CCN(c2ccccc2O)CC1 | -0.197 |
| Cc1ccc(NC(=O)C2CCN(S(=O)(=O)c3cccs3)CC2)cc1C | -31.1 |
| CC(C)c1cc(N2CCN(C(=O)c3ccco3)CC2)n2c(nc3ccccc32)c1C#N | -34.1 |
| COc1cc(OC)cc(C(=O)NCCCCNC(=O)c2cc(OC)cc(OC)c2)c1 | 4.94 |
| COc1cccc(Nc2ncc(C(=O)O)c3ccccc23)c1 | -1.48 |
| C/C(=N/NC(N)=S)c1ccc(Br)s1 | 16.8 |
| CC(CCN1CCN(c2ccccc2)CC1)c1ccccc1.Cl (stereo not shown) | -54.6 |
| O=C(O)c1ccccc1CSc1nnnn1-c1ccccc1 | 12.6 |
| O=C(COC(=O)c1cc(S(=O)(=O)NCc2ccccc2)ccc1O)c1cc2ccccc2o1 | 11.9 |
| O=C1CCC(=O)N1OCCCOc1ccc2c(c1)CCC2 | 1.61 |
| COC(=O)C1=C(c2ccc(OC)c(OC)c2)C[C@@H]2CC[C@H]1N2C(=O)NCCO | 15.5 |
| COc1ccc(NC(=O)N2c3ccc(OC)cc3C(C)=CC2(C)C)cc1 | 20.1 |
| CCCN(CCC)CCNC(=O)c1cc2c(-c3ccc(Cl)cc3)nn(C)c2s1 | -65.6 |
| CCC(C)(C)NCC(=O)Nc1ccc(OC(F)(F)F)cc1 | -32.7 |
| O=C(CCCCCBr)N1CCC(CC2CC(c3ccc(Cl)cc3)=NO2)(C(=O)NCC2CCCCC2)CC1 (stereo not shown) | -74.6 |
| NC12CC3CC(C1)CC(CC(=O)O)(C3)C2 | 10.8 |
| CCOC(=O)c1c(C)[nH]c(C)c1S(=O)(=O)N(C)CC(=O)Nc1ccccc1OC | -60 |
| CCN(CC)c1ccc2cc(C(=O)NCc3ccc(F)cc3)c(=N)oc2c1 | -23.4 |

Reference: paper PMC4336329 (PLoS ONE, 2015)
